PLAP act: activates human placental alkaline phosphatase; P05187; purified PLAP enzyme, luminescent substrate read-out; stronger effect = higher value; activation fold at 20 µM; 96,000 tested, 1.2% active; AID 696; in the data active = activation fold above about 2
Target sequence (P05187 whole entry, looked up): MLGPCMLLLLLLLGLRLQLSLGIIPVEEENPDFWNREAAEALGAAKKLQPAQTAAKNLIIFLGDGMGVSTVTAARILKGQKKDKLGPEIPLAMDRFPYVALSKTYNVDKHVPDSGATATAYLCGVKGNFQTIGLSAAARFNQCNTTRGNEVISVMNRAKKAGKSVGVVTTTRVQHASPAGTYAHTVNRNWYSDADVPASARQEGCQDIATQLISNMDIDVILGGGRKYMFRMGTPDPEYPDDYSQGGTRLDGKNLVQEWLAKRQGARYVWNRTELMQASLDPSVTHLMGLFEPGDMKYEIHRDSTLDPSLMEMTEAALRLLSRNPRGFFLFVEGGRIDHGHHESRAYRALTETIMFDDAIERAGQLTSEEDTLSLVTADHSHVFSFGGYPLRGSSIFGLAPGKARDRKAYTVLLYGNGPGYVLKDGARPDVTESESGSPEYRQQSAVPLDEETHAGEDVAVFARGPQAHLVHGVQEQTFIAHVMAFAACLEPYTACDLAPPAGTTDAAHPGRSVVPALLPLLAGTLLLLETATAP
CYP2C9 inh: human CYP2C9 inhibition; CYP2C9 Supersomes, luciferin-H conversion, luminescence; inhibition, % at 5 µM; 96,000 tested, 20% active; AID 777; P11712;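 active = blocking of liver enzyme CYP2C9 beyond about 50% at 5 µM, limit read from the data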
CYP2C19 activ: increases human CYP2C19 enzyme activity; P33261; recombinant CYP2C19, luciferin-H EGE luminescence; stronger effect = higher value; 0 = fully inhibited enzyme, 1 = untreated enzyme; activation factor at 5 µM; 96,000 tested, under 10 active; AID 1025;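 active = activation factor of at least 2 at 5 µM in the primary screen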;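 also: 0 = wells with 2.5 mM tranylcypromine and 1 = vehicle-only wells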
CYP2C19 inh: blocks human cytochrome P450 2C19 | P33261 | CYP2C19 Supersomes, luciferin-H EGE luminescence, 30 min | inhibition, % at 5 µM | 96,000 tested, 21% active | AID 778;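 active = CYP2C19 inhibition above a set limit at 5 µM in the primary screen, cut at about 50% in these data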;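 also: plate controls were negative control wells for no effect and 2.5 mM tranylcypromine positive control for full effect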
CYP2C9 activ: increases human cytochrome P450 2C9 activity | recombinant CYP2C9, luciferin-H conversion, luminescence; stronger effect = higher value; factor 1 = untreated enzyme, 0 = blocked | AID 1024 | 96,000 tested, 1.4% active | P11712 | activation factor at 5 µM;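 active = activation factor of 2 or more for CYP2C9 at a 5 µM dose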;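 also: 0 = sulfaphenazole-blocked wells and 1 = vehicle-only wells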
Starred values were filed as active, the others as inactive. The list is not random: actives were taken first. Their share in the collection is about 31%.

SMILES	PLAP act	CYP2C9 inh	CYP2C19 activ	CYP2C19 inh	CYP2C9 activ
COc1ccc(CC(=O)N2CCCC(C)C2)cc1 (stereo unspecified)	1.1	-10	0.5	50	1.1
CN(c1ccc(C(=O)NC2CC2)cc1)S(=O)(=O)c1ccccc1	1.1	70*	0.5	50	0.3
CCOC(=O)N1CCN(C(=O)COc2ccc(S(=O)(=O)NC(C)C)cc2)CC1	1.2	18	1.1	-10	0.8
CCOC(=O)C(CC(C)C)CP(=O)(O)CNC(=O)OCc1ccccc1 (stereo unspecified)	1.6	10	1	-1	0.9
N#CC1=C2SCN(c3ccccc3)CN2C(=O)CC1c1c(Cl)cccc1Cl (stereo unspecified)	1	88*	0.9	15	0.1
O=C(CSCC(=O)OCC(=O)c1ccc(Br)cc1)Nc1cccc2ccccc12	1	21	0.7	34	0.8
Cc1cc(NC(=O)CSc2nnnn2C)n(-c2ccccc2)n1	0.8	-10	1.2	-16	1.1
O=c1[nH]c(CN2CCCCC2)nc2ccccc12	1.4	-14	1.1	-10	1.1
c1ccc(OCCSc2nnnn2C2CCCCC2)cc1	1.2	82*	0.3	68*	0.2
CCOC(=O)c1ccc(N/C(=N\S(=O)(=O)c2ccccc2C)c2ccccc2)cc1	1.3	31	0.8	23	0.7
Cc1nc(NC(=O)c2ccco2)sc1-c1csc(Nc2ccc(Cl)cc2)n1	1	31	0.5	50	0.7
Cc1ccc(C(=O)CCNc2ccc(Cl)cc2)o1	0.9	37	0.1	92*	0.6
CCOC(=O)C1=C(C)N(CCO)C(=O)NC1c1ccccc1 (stereo unspecified)	1.1	27	0.6	40	0.7
CC(C)CCNC(=O)c1cccc(S(=O)(=O)N2CCc3ccccc32)c1	1	-39	0.8	17	1.4
CCCCN1Cc2cc(C(=O)c3cc(F)ccc3O)cnc2NC1=O	1.2	38	0.8	23	0.6
O=S(=O)(Nc1ccc(C(F)(F)F)cc1)c1cnc[nH]1	0.9	100*	0	99*	0
O=C(N/N=C\c1ccc(Sc2ccccn2)o1)c1cccc(Br)c1	1.6	82*	0.2	84*	0.2
COc1ccc(NC(=O)C2CCC(=O)N2S(=O)(=O)c2ccc(C)cc2)c(OC)c1 (stereo unspecified)	1	-67	0.9	13	1.7
Cc1ccc2nc3c(cc2c1)c(NC(=O)c1ccccn1)nn3CC(C)C	2.3*	31	1	1	0.7
Cn1cccc1C1Nc2ccccc2NC2=C1C(=O)CC(C)(C)C2 (stereo unspecified)	1.2	0	1.3	-33	1
O=C(Nc1nnc(C2CC2)s1)c1cccc(S(=O)(=O)N2CCc3ccccc32)c1	1.4	37	0.8	23	0.6
CN(C)c1ccc(CNc2ccc3c(c2)ncn3C)cc1	1.7	2	0.3	70*	1
Cc1ccc(N(O)C(=O)OCCNC(=O)Nc2ccccc2)cc1	1	92*	0.1	94*	0.1
Cc1ccccc1Nc1nc(CSc2nnc(-c3ccoc3C)n2C)cs1	1.5	88*	0.1	86*	0.1
Cc1ccc(C)n1-c1ccc(C(=O)O)cc1	1.6	56*	1	0	0.4
SMILES	PLAP act	CYP2C9 inh	CYP2C19 activ	CYP2C19 inh	CYP2C9 activ
CC1CCN(C(=O)Cn2nc(C(F)(F)F)c3c2CCCC3)CC1	0.9	-4	0.8	15	1
CCCS(=O)(=O)n1nc(-c2ccc(Br)cc2)cc1N	0.7	86*	0.3	68*	0.1
CCC(Sc1n[nH]c(=O)[nH]c1=O)C(=O)OCc1ccccc1 (stereo unspecified)	1.5	18	0.6	41	0.8
O=C(c1ccc(CS(=O)(=O)c2cccc(C(F)(F)F)c2)o1)N1CCN(c2ccccn2)CC1	1.1	60*	0.5	54*	0.4
O=C(CN1CCc2ccccc2C1)c1cccs1	0.8	24	0.1	92*	0.8
COc1ccc(C2C(C#N)=C(N)Oc3cc(C)n(CCN4CCOCC4)c(=O)c32)cc1OC (stereo unspecified)	1	14	0.9	10	0.9
CCCCCCC(=O)NCC(=O)OCC(=O)c1ccccc1	0.9	8	0.9	12	0.9
O=C(C1CC(c2cccc(Br)c2)=NO1)N1CCc2ccccc2C1 (stereo unspecified)	1.1	-46	0.7	28	1.5
